Bioassay records deposited in PubChem by National Center for Advancing Translational Sciences (NCATS).
DT40 TDP1 CPT: growth inhibition of DT40 Tdp1-/-;hTDP1 cells with camptothecin (screen for TDP1 inhibitors) | chicken DT40 Tdp1-/-;hTDP1 cells + 20 nM CPT, ATP luminescence, 48 h | Potency, µM (highest dose often 46.2 µM), for the others: at the highest dose activity change, negative = growth inhibition, most hits filed as inhibitors | actives 12% (n = 420,000); also: potency is read from the fitted curve at half-maximal effect; nearly all actives have a fitted effect of over 55% in size
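Chicken DT40 Tdp1-/- cells stably complemented with human TDP1 were seeded at 400 cells/well in medium containing 20 nM camptothecin, exposed to pin-transferred compounds, and grown at 37 °C for at least 48 hr. Viability was read as ATP luminescence.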
DT40 TDP1 no CPT: qHTS for Inhibitors of human tyrosyl-DNA phosphodiesterase 1 (TDP1): qHTS in cells in absence of CPT | DT40 Tdp1-/- hTDP1 cells, no CPT, ATP luminescence, 48 h | Potency, µM (titrated, usually from 46.2 µM), without a hit: at the top dose activity change, negative = growth inhibition, actives largely listed as inhibitors | actives 15% (n = 420,000); also: potency is read from the fitted curve at half-maximal effect; nearly all actives have a fitted effect of over 55% in size
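Cells were dispensed at 400 per well, compounds added by pin tool, plates incubated ≥48 hr at 37 °C, then CellTiter-Glo added for 30 min at room temperature before luminescence reading. Line: DT40 Tdp1-/- complemented with hTDP1; camptothecin omitted.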
Giardia kill: kills Giardia lamblia; activity change, % at 7.66 µM, hits read low; AID 540267; Giardia lamblia trophozoite viability; actives 0.15% (n = 340,000); in the data active = activity change below about -80%; inconclusive = between about -30% and that limit;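 also: parasites exposed to compound for two days anaerobically before the ATP read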
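Viability, read as ATP luminescence: trophozoites at 100 cells/well, compound added, 48 hrs anaerobic at 37 deg C, then 15-30 min room-temperature development before reading.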
TDP1 block: inhibitors of human tyrosyl-DNA phosphodiesterase TDP1. actives 0.28% (n = 350,000). recombinant TDP1, AlphaScreen DNA substrate cleavage. Potency, µM (series often up to 130 µM), without a hit: at the highest dose activity change, negative = inhibition, hits mostly inhibitors. Q9NUW8; also: potency is read from the fitted curve at half-maximal effect; nearly all actives have a fitted effect of over 40% in size
Target sequence (Q9NUW8 whole entry, looked up): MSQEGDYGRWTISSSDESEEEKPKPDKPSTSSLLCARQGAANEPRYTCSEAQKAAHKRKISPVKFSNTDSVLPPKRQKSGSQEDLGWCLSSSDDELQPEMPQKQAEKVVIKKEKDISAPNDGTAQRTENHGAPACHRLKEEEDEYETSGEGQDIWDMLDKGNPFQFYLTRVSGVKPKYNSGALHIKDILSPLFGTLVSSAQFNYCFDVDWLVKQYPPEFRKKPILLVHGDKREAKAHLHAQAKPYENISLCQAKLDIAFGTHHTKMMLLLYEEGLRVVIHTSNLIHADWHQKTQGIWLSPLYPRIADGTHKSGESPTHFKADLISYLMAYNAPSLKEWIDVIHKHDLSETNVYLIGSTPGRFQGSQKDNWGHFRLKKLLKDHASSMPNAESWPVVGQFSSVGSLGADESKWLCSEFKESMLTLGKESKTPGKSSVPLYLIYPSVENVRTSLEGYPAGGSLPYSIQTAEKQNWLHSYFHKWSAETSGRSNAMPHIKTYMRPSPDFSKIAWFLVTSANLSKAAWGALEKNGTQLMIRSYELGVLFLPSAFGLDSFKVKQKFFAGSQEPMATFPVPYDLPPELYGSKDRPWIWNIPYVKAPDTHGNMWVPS
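Compounds were preincubated with Tdp1 (1 nM final) for 15 min at room temperature before substrate (15 nM final) started a 5 min reaction; beads (10 ug/ml final) were then added for 10 min before AlphaScreen detection.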
IL1B secr inh: blocks inflammasome-driven IL-1 beta release; THP-1 LPS/ATP IL-1B secretion, AlphaLISA, 16 h; stronger effect = lower value; activity change, % at 57.5 µM; actives 4.7% (n = 360,000); in the data active = activity change below about -50%; inconclusive = mostly about -30% to -49%
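Secreted IL-1B measured by AlphaLISA bead assay after 16 h compound exposure of THP-1 cells; compounds (final up to 57.5 uM) added 1 h before LPS (250 ng/mL) and ATP (1.25 mM) stimulation; lower signal means less secretion.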
ELG1 DNA repair: blocks ELG1-dependent DNA repair in HEK293T cells; HEK293T ELG1-luciferase reporter, luminescence, 16 h; DNA damage induced by 5-fluorouridine; Potency, µM (top dose mostly 46.1 µM), without a hit: at the top dose activity change, negative = inhibition, hits mostly inhibitors; actives 2.3% (n = 330,000); also: potency is read from the fitted curve at half-maximal effect; nearly all actives have a fitted effect of over 55% in size
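Reporter activity after DNA damage by 5-fluorouridine is monitored. Compound-treated cells incubate 16 hr at 37 °C, then ONE-Glo is added for 30 min before luminescence reading.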
Numbers without * were called inactive; ! = not active in a repeat; [ ] = remark or other dose. Sampled rows, rich in hits. Any-hit rate of the full collection: about 19%. Unless noted, calls follow the shape of the dose curve; as a rule, active = well fitted curve in the direction sought with a large enough effect; inconclusive = small, poorly fitted or top-dose-only effect, or another doubt; inactive = no such curve, though single readings can be large; an effect the other way counts as inactive or inconclusive. % is scaled to controls: 0 for no effect and ±100 for the full control effect.

What do the screens show for `O=C(NCc1ccco1)c1ccc(Br)s1`?
DT40 TDP1 CPT: -15.1%; DT40 TDP1 no CPT: -16.8%; Giardia kill: -8.2; TDP1 block: -2.2%; IL1B secr inh: -9.1; ELG1 DNA repair: -8.8%

Results for CCc1nc2c(OCCOc3ccc(F)cc3)cccn2c1N(C)C(=O)c1ccco1 ?
DT40 TDP1 CPT: 20.6µM*; DT40 TDP1 no CPT: 16.4µM*; IL1B secr inh: inconclusive

What do the screens show for `COc1cc(/C=C(/C(=O)O)c2ccc(-c3ccccc3)cc2)cc(OC)c1OC`?
DT40 TDP1 CPT: inconclusive; DT40 TDP1 no CPT: inconclusive; Giardia kill: 13.0; TDP1 block: 0.6%; IL1B secr inh: 33.2; ELG1 DNA repair: -21.9%

Results for COc1ccc(-c2cc(C(C)=O)c(C)n2CCC(=O)Nc2ccc(C(F)(F)F)cc2)cc1 ?
DT40 TDP1 CPT: 11.6µM*; DT40 TDP1 no CPT: 13µM*; TDP1 block: 4.7%

How did O=C(CCS(=O)(=O)c1ccccc1)Nc1cccc(-c2nc3ccccc3s2)c1 do in these assays?
DT40 TDP1 CPT: inconclusive; DT40 TDP1 no CPT: 18.4µM*; Giardia kill: -14.8; TDP1 block: -1.8%; IL1B secr inh: 103.2; ELG1 DNA repair: inconclusive

How did CC(=O)C12OC1CC1C3CCC4=CC(=O)CCC4(C)C3CCC12C (stereo unspecified) do in these assays?
DT40 TDP1 CPT: inconclusive; DT40 TDP1 no CPT: inconclusive; Giardia kill: 13.2; IL1B secr inh: inconclusive; ELG1 DNA repair: 5.0%

Results for O=Cc1ccccc1OCc1ccc2c(c1)OCO2 ?
DT40 TDP1 CPT: 5.17µM*; DT40 TDP1 no CPT: 2.91µM*; Giardia kill: -17.1; IL1B secr inh: 32.8; ELG1 DNA repair: inconclusive

How did O=C(Nc1ccc(F)cc1)Nc1ccc(N2CCCC2)c(S(=O)(=O)Nc2ccccc2Cl)c1 do in these assays?
DT40 TDP1 CPT: 23.1µM*; DT40 TDP1 no CPT: 23.1µM*; Giardia kill: 19.8; TDP1 block: 5.5%; IL1B secr inh: -59.9*; ELG1 DNA repair: inconclusive

Results for Cc1ccc(CN2CCc3c(OCC(=O)Nc4cc(C)ccc4C)cccc3C2=O)cc1 ?
TDP1 block: -1.8%; ELG1 DNA repair: 23.1µM*

What do the screens show for `CCN1CCN(C(=O)c2cc(COc3ccc(F)cc3F)on2)[C@@H](C)C1=O`?
DT40 TDP1 CPT: -40.5%; DT40 TDP1 no CPT: 16.4µM*; Giardia kill: inconclusive; TDP1 block: 1.8%; IL1B secr inh: 48.6; ELG1 DNA repair: inconclusive

Results for COc1cc(CN2CCCC(C(=O)Nc3ccccc3Oc3cccnc3)C2)ccc1F (stereo unspecified) ?
DT40 TDP1 CPT: inconclusive; DT40 TDP1 no CPT: 16.4µM*; Giardia kill: -5.9; TDP1 block: 6.0%; IL1B secr inh: 7.2; ELG1 DNA repair: 6.9%

What do the screens show for `O=S(=O)(c1ccccc1)c1ncc(C(F)(F)F)cc1Cl`?
DT40 TDP1 CPT: 4.11µM*; DT40 TDP1 no CPT: 3.66µM*; Giardia kill: 10.3; TDP1 block: -2.9%; IL1B secr inh: -106.4*; ELG1 DNA repair: inconclusive

How did COc1ccccc1NC(=O)C(=O)NCC(c1ccc2c(c1)OCO2)N1CCN(C)CC1 (stereo unspecified) do in these assays?
DT40 TDP1 CPT: inconclusive; DT40 TDP1 no CPT: inconclusive; TDP1 block: 8.8%

How did COc1ccc(OC)c(NC(=O)c2cnc(N3CCCC3)nc2C)c1 do in these assays?
DT40 TDP1 CPT: -1.0%; DT40 TDP1 no CPT: -14.1%; TDP1 block: 1.2%

Results for CC(=O)N(Cc1cccnc1)c1nc2c(C)cccc2s1 ?
DT40 TDP1 CPT: inconclusive; DT40 TDP1 no CPT: -8.8%; TDP1 block: 0.0%

What do the screens show for `CC(C)N1CC=C2C(C#N)=C(N)C(C#N)(C#N)C(c3ccccc3)C2C1` (stereo unspecified)?
DT40 TDP1 CPT: inconclusive; DT40 TDP1 no CPT: 14.1µM*; Giardia kill: 20.2; TDP1 block: 11.4%; IL1B secr inh: -0.3; ELG1 DNA repair: 1.4%

How did O=C(/C=C/c1ccc(O)c(O)c1)OCCc1ccccc1 do in these assays?
DT40 TDP1 CPT: 1.46µM*; DT40 TDP1 no CPT: 1.03µM*; Giardia kill: 10.3; TDP1 block: 13.4%; IL1B secr inh: -25.0

Results for CN(C)CCN(Cc1cc2cc3c(cc2nc1Cl)OCO3)C(=O)c1ccco1 ?
DT40 TDP1 CPT: 17.3%; DT40 TDP1 no CPT: inconclusive; Giardia kill: -11.3; IL1B secr inh: -12.1; ELG1 DNA repair: 8.3%

Results for COc1ccc(COn2nnc3ccc(S(=O)(=O)N4CCOCC4)cc32)cc1F ?
DT40 TDP1 CPT: -28.2%; DT40 TDP1 no CPT: -23.1%; Giardia kill: -6.8; TDP1 block: 5.6%; IL1B secr inh: -12.0; ELG1 DNA repair: 19.6%

How did CCC(CO)Oc1cc(NCc2ccc(C(C)(C)C)cc2)c2ncn(C(C)C)c2c1 (stereo unspecified) do in these assays?
DT40 TDP1 CPT: 13µM*; DT40 TDP1 no CPT: 14.6µM*; Giardia kill: -2.1; TDP1 block: 7.5%; IL1B secr inh: 34.8; ELG1 DNA repair: inconclusive

What do the screens show for `CC1(C)CC(=O)C2=C(C1)OC(N)=C(C#N)C2c1cn(-c2ccccc2)nc1-c1ccc(F)cc1` (stereo unspecified)?
DT40 TDP1 CPT: 14.6µM*; DT40 TDP1 no CPT: inconclusive; Giardia kill: 12.1; TDP1 block: 4.4%; IL1B secr inh: inconclusive; ELG1 DNA repair: inconclusive

Results for Cc1ccc(S(=O)(=O)NNC(=O)Nc2ccc(C)c(C)c2)c(C)c1 ?
DT40 TDP1 CPT: inconclusive; DT40 TDP1 no CPT: inconclusive; Giardia kill: 24.5; TDP1 block: 2.2%; IL1B secr inh: 31.5; ELG1 DNA repair: 9.1%

What do the screens show for `COC(=O)C1N[C@@H]([C@@H](NC(=O)COc2ccccc2)C(=O)NCc2ccccc2)SC1(C)C` (stereo partly specified)?
DT40 TDP1 CPT: inconclusive; DT40 TDP1 no CPT: 20µM*!; Giardia kill: -23.7; IL1B secr inh: -2.4

Results for CC(C)(C)c1ccc(CN(Cc2ccco2)c2cnc(S(C)(=O)=O)nc2C(=O)Nc2ccc(F)cc2)cc1 ?
DT40 TDP1 CPT: inconclusive; DT40 TDP1 no CPT: inconclusive; TDP1 block: 3.6%

How did COc1ccccc1CNC(=O)c1c(O)nc2c(C)cccn2c1=O do in these assays?
DT40 TDP1 CPT: -13.3%; DT40 TDP1 no CPT: inconclusive; TDP1 block: 2.0%

Results for O=C(NCCc1nc2ccccc2n1Cc1ccc(F)cc1)c1ccco1 ?
DT40 TDP1 CPT: -10.4%; DT40 TDP1 no CPT: inconclusive; TDP1 block: 1.2%

What do the screens show for `Cc1ccc(S(=O)(=O)n2c([N+](=O)[O-])cnc2C)c(C)c1C`?
DT40 TDP1 CPT: inconclusive; DT40 TDP1 no CPT: inconclusive; Giardia kill: -14.6; TDP1 block: 3.0%; IL1B secr inh: 5.6; ELG1 DNA repair: 10.3%

What do the screens show for `COC(=O)CC1C(=O)NC2CCCCC2N1C(=O)CCl` (stereo unspecified)?
DT40 TDP1 CPT: inconclusive; DT40 TDP1 no CPT: 14.6µM*; Giardia kill: -7.7; TDP1 block: 4.8%; IL1B secr inh: -61.9*; ELG1 DNA repair: inconclusive
